Screens as filed in PubChem.
In the library only some 6.3% were active in any assay of this set; here they are far more common.
DPM-DC inhibit: blocks S. pneumoniae diphosphomevalonate decarboxylase. purified DPM-DC, PK/LDH coupled NADH fluorescence. calls only at 10 µM. 65,000 tested, 0.49% active. AID 556;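 active means the 320 compounds with the highest percent inhibition in the single-dose primary screen, excluding strongly autofluorescent ones, cut at about 32% in these data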;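 further: kinetic rate of NADH fluorescence loss reporting ADP formed by the decarboxylase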
Spn PMK inh: S. pneumoniae PMK inhibition | purified PMK, PK/LDH-coupled NADH absorbance 340 nm | 65,000 tested, 0.49% active | AID 539 | inhibition, % at 10 µM;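 active means top-ranked compounds by inhibition in the single 10 µM screen, taking a fixed number of the strongest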;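 further: 0% = full reaction with DMSO carrier and 100% = background rate without enzyme reaction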
Autofluor 339: intrinsic fluorescence of library compounds, ex339/em460 – biochemical, MLSMR library, data from DPM-DC assay, artefact control, profiling panel; compound autofluorescence, ex339/em460 nm, NADH buffer; active compounds read high; 1 = no-compound wells, NADH background; 65,000 tested, 5.5% active; fluorescence fold increase at 10 µM;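 active means at 10 µM, mean starting fluorescence two-fold or more over control wells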;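 further: signal is the first read of a kinetic run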
Spn MK inh: blocks S. pneumoniae mevalonate kinase; purified MK, PK/LDH-coupled NADH absorbance 340 nm; inhibition, % at 10 µM; 65,000 tested, 0.48% active; AID 555;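 active means ranked among the strongest by inhibition in the single 10 µM screen, a fixed top-ranked set picked for dose follow-up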
Abs 340nm: absorbance at 340 nm | fold change at 10 µM | AID 708 | 65,000 tested, under 10 active | compound absorbance at 340 nm, fold over control;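 active means at 10 µM dose, initial 340 nm absorbance at least 2 fold that of control wells; inactive means change under 2 fold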;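 further: initial absorbance extrapolated from kinetic A340 decline of NADH oxidation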
NADH coupling: inhibitors of enzymes used to reach an NAD/NADH endpoint. coupled PK/LDH NADH assays, four targets. IC50, µM (titrated, usually from 10 µM), for the others: top-dose inhibition. 65,000 tested, 0.02% active;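 active means single-dose screening hits from any of four coupled enzyme assays that gave an IC50 when retested across doses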;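 further: the DPM-DC format reads NADH fluorescence rather than 340 nm absorbance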
Numbers without * were called inactive; i = inactive; x = no result given; + = active, no number; ! = a repeat was not active.

SMILES	DPM-DC inhibit	Spn PMK inh	Autofluor 339	Spn MK inh	Abs 340nm	NADH coupling
c1ccc(-c2nc3cc(Oc4ccc5oc(-c6ccccn6)nc5c4)ccc3o2)nc1	i	10	1.8	1	1	4%
Cc1ccc(-c2cc(-c3ccccc3)c(C#N)c(N)n2)o1	x	17	5.1*	18	0.99	18%
CN1CC(=O)NC1=NC(=O)c1ccc(Cl)c(S(=O)(=O)N2CCCCCC2)c1	i	28*	1.1	0	0.99	9%
Cc1cccc2cc3c(NC(=O)CC(C)C)nn(C)c3nc12	i	9	2.9*	8	1	11%
COc1ccccc1NC(=O)c1ccccc1NS(=O)(=O)N1CCCC1	i	5	1.4	3	1.1	7%
CCOC(=O)c1cnn(-c2cc(C)nc3c(-c4ccccc4)cnn23)c1N	i	2	1.1	2	1	1%
CCOC(=O)N1CCN(C(=O)c2cn(CCOC)c(=O)c3c2c2ccccc2n3C)CC1	x	9	4.3*	7	1.1	8%
CCOC(=O)CCn1c2nc(C)cc(C)c2c(=O)n1-c1ccccc1	x	64*	4.5*	3	1.1	34%
CCOC(=O)CSc1nc(N)c2c3c(sc2n1)CCCC3	i	7	1.1	1	0.99	2%
COc1ccc(CCNc2oc(COc3ccc(F)cc3)nc2C#N)cc1	i	1	1.1	1	1	0%
Cc1ccc(S(=O)(=O)c2nc(S(C)(=O)=O)sc2NCC2CCCO2)cc1 (stereo not drawn)	x	0	2.1*	7	1.1	4%
COc1cc2nc(N3CCN(C(=O)c4ccco4)CC3)nc(N)c2cc1OC	i	0	2.5*	6	1	2%
CC(C)N(Cc1nnc(-c2ccccc2Cl)o1)C(=O)c1cccc(C#N)c1	i	0	1.1	12	1	7%
CCOC(=O)COc1ccc2c3c(c(=O)oc2c1C)CCC3	i	6	2.3*	0	1.1	9%
Cc1ccc2c(C)nc(NC3=NCN(C(C)C)CN3)nc2c1	i	9	1.1	12	1	2%
Cc1ccc2nc(Nc3ccccc3)c(/C=N/O)c(=O)n2c1	i	0	1.1	3	1.1	2%
CCCOc1ccc(-c2nnc(-c3ccncc3)o2)cc1	i	3	2.4*	2	1	7%
Cc1cccn2c(=O)c(C=Nc3ccc(Cl)cc3)c(NCCO)nc12	i	11	2.7*	1	1.1	10%
CCOC(=O)c1c(C)c(C(=O)NCc2ccc3c(c2)OCO3)c(C)n1C	i	13	1.2	1	0.99	5%
O=S(=O)(CCc1ccccc1)N1CCOCC1	i	14	1	4	1	7%
COc1ccc2[nH]c(=O)c(CN(CCO)S(=O)(=O)c3ccc4c(c3)OCCO4)cc2c1	i	1	2.1*	10	0.99	4%
c1c2c(cc3sc(N4CCCCC4)nc13)OCO2	i	18	1.1	6	1	8%
c1ccc(-n2ncc3c(N4CCN(c5ccccn5)CC4)nc(N4CCOCC4)nc32)cc1	i	6	1.8	13	1.1	10%
COC(=O)c1[nH]c2ccc(C)cc2c1NC(=O)CN1CCN(C(=O)c2ccccc2)CC1	x	6	2.9*	9	1	4%
Cc1ccc2[nH]c(=O)c(CN(CC3CCCO3)C(=O)c3ccco3)cc2c1 (stereo not drawn)	i	0	1.6	3	1.1	1%
CC(C)Cn1cc(C(=O)N2CCOCC2)c2c3ccccc3n(C)c2c1=O	i	14	2.6*	2	1.1	8%
CCOC(=O)Cn1c(C)c(C#N)c2ccccc21	i	3	0.98	0	1	1%
CN(CC(=O)N1CCc2ccccc21)S(=O)(=O)c1cccc2cccnc12	i	9	1.1	7	1	5%
Cc1ccccc1Cn1cc(NC(=O)c2noc3c2CC(C(C)(C)C)CC3)cn1 (stereo not drawn)	i	20	1.7	5	0.99	2.6µM*
Cc1cccn2c(=O)c3cc(C(=O)NC4CCCCC4)c(=N)n(CCN4CCOCC4)c3nc12	i	9	1.1	0	1	3%
